Assay results reported in PubChem BioAssay AID435000 (NMMLSC, 2010).
This is one part of the list. Activity calls are given as the source filed them.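 Rule for the calls: active = fluorescence response below 15%; inactive = the rest.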

Assay: yeast superoxide dye artefact check – S. cerevisiae BY4741, flow cytometry, artefact control for yeast caloric restriction mimetic project (AID 435000);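 note: percent of the mean fluorescence averaged over all compound wells on the plate; lower means stronger quenching of DHE signal or ROS scavenging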
Conditions: S. cerevisiae BY4741, DHE fluorescence, at 10 µM, hits give low values

Fluorescence response, inactive:
CC(C)(C)NC(=O)COc1ccc(CNc2ccc3[nH]c(=O)[nH]c3c2)cc1 94.4%
CN1CCN(c2cc3c(cc2F)c(=O)c(C(=O)O)cn3CCF)CC1 100%
O=C(Nc1ccc(Br)cn1)c1ccc([N+](=O)[O-])cc1Cl 94%
NC(=S)Nc1c(Cl)cccc1Cl 97.4%
CC1CCCN(S(=O)(=O)c2ccc(C(=O)Nc3nnc(-c4ccncc4)o3)cc2)C1 (configuration not stated) 109%
CC(=O)c1ccc2c(c1)c1ccccc1n2CC(C)C 107%
Cc1ccc(C23CC4CC(CC(C(=O)NCC(=O)O)(C4)C2)C3)cc1 94.6%
Cc1cc(C(F)F)n2nc(C(=O)Nc3ccc(S(=O)(=O)NC45CC6CC(CC(C6)C4)C5)cc3)nc2n1 104%
CCn1c2ccccc2c2cc(NC(=O)CNC)ccc21 112%
CSc1ncc(Cl)c(C(=O)Nc2cc(C)ccc2C)n1 95.1%
Cc1ccc2cccc(S(=O)(=O)N3CCN(c4ccccc4F)CC3)c2n1 104%
COc1cccc(NC(=O)NCCN2CCCCC2)c1 93.8%
COc1ccc(NC(C)=O)cc1NC(=O)CN1CCN(c2ccccn2)CC1 96.8%
O=C(O)C1CCCN1S(=O)(=O)c1ccc(Br)cc1 (configuration not stated) 90.2%
COc1cc(NC(=O)CSc2ccc(-c3cccnc3)nn2)cc(OC)c1 123%
Cc1ccc(-c2nn(C(C)(C)C)c3ncnc(N)c23)cc1 99.5%
Cc1cc2oc(C(=O)Nc3c(C)n(C)n(-c4ccccc4)c3=O)c(C)c2cc1Cl 95.3%
O=C(CSc1ccc(-c2ccc(-n3cccn3)cc2)nn1)Nc1ccc([N+](=O)[O-])cc1 88.8%
O=C(Nc1cccc(Cl)c1Cl)c1ccccc1NC(=O)C1CC=CCC1C(=O)O (configuration not stated) 89.9%
CCCC(C)C(=O)OCC(=O)Nc1c(Br)cc(C)cc1Br (configuration not stated) 89.1%
CC(C)NC(=O)/C(C#N)=C\c1ccc(N(C)C)c(Br)c1 92.3%
O=C(O)c1ccc(F)c(S(=O)(=O)Nc2ccccc2)c1 90.9%
